Inconclusive results are not listed. Activity calls are given as the source filed them. Calls come from the whole dose curve; as a rule, active = well fitted curve in the direction sought with a large enough effect; inconclusive = small, poorly fitted or top-dose-only effect, or another doubt; inactive = no such curve, though single readings can be large; an effect the other way counts as inactive or inconclusive.
Assays:
[1] = target: Glutathione peroxidase 1 (Homo sapiens) (UniProt P07203); assay: Primary qHTS Assay for Inhibitors of Recombinant Selenoprotein Glutathione Peroxidase 1 (GPX1) (AID 1845191); note: nearly all actives have a fitted effect of over 65% in size
Sequence of Glutathione peroxidase 1 (Homo sapiens) (P07203 whole entry, looked up): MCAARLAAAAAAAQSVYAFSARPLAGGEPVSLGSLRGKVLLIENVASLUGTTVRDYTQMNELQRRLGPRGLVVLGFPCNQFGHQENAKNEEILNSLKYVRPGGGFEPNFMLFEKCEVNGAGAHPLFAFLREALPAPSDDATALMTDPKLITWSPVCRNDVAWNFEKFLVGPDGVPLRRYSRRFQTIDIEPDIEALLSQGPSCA
Summary of the method: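 10 nM GPX1 + cpd, 30 min RT; start w/ 1 mM GSH, 0.5 mM cumene hydroperoxide, 0.5 mM NADPH, 100 nM GR, 0.01% BSA; buffer 50 mM Tris-HCl pH 7.5, 2 mM EDTA, 150 mM NaCl; Fl 340/450, 0 & 15 min.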

[2] = Quantitative High-Throughput drug screen in 47 multiple myeloma cell lines against the NCATS MIPE library collection: Delta47_JCRB cell viability assay (AID 1918925; note: nearly all actives have a fitted effect of over 45% in size; note: potency is the fitted concentration of half-maximal effect)
Summary of the method: (§1)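 Luminescent ATP measurement with CellTiter-Glo gives viability, scaled between DMSO-only wells (100%) and media-only wells (0%). Cells, 500 per well, faced library compounds for 48 hours at 37C.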

[3] = Quantitative High-Throughput drug screen in 47 multiple myeloma cell lines against the NCATS MIPE library collection: EJM_DSMZ cell viability assay (AID 1918926; note: nearly all actives have a fitted effect of over 30% in size; note: potency is the fitted concentration of half-maximal effect)
Summary of the method: as §1

[4] = Quantitative High-Throughput drug screen in 47 multiple myeloma cell lines against the NCATS MIPE library collection: AMO1_DSMZ cell viability assay (AID 1918927; note: nearly all actives have a fitted effect of over 30% in size; note: potency is the fitted concentration of half-maximal effect)
Summary of the method: as §1

[5] = Quantitative High-Throughput drug screen in 47 multiple myeloma cell lines against the NCATS MIPE library collection: ARP1_JJKsccF8 cell viability assay (AID 1918928; note: nearly all actives have a fitted effect of over 40% in size; note: potency is the fitted concentration of half-maximal effect)
Summary of the method: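 Myeloma cells at 500 per well in 1536-well format treated with MIPE 4.0 library by pin transfer for 48 h at 37C, 5% CO2. Viability from ATP luminescence (CellTiter-Glo), normalized to DMSO (100%) and media-only (0%) wells.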

[6] = Quantitative High-Throughput drug screen in 47 multiple myeloma cell lines against the NCATS MIPE library collection: Karpas620_DSMZ cell viability assay (AID 1918959); note: nearly all actives have a fitted effect of over 30% in size; note: potency is the fitted concentration of half-maximal effect
Summary of the method: (§2)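 Primary qHTS used for cherry-picking: cells at 500/well, library compounds for 48 h (37C, 5% CO2), luminescent ATP assay.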

[7] = Quantitative High-Throughput drug screen in 47 multiple myeloma cell lines against the NCATS MIPE library collection: FR4_PLB cell viability assay (AID 1918924; note: nearly all actives have a fitted effect of over 35% in size; note: potency is the fitted concentration of half-maximal effect)
Summary of the method: as §2

[8] = Quantitative High-Throughput drug screen in 47 multiple myeloma cell lines against the NCATS MIPE library collection: ARD_JJKsccE7 cell viability assay (AID 1918929; note: potency is the fitted concentration of half-maximal effect)
Summary of the method: as §1

Measured: Potency

CCCCCCCCc1ccc(CCC(N)(CO)CO)cc1
active: [2] 5.26 µM | [3] 23.5 µM | [4] 8.33 µM | [5] 10.5 µM | [6] 8.33 µM
inactive: [1]

C=CC1=C(C(=O)O)N2C(=O)[C@@H](NC(=O)C(=NO)c3csc(N)n3)[C@H]2SC1
inactive: [7] | [2] | [3] | [5] | [6]

C=C1C(=CC=C2CCC[C@]3(C)[C@@H]([C@H](C)CCCC(C)(C)O)CC[C@@H]23)C[C@@H](O)C[C@@H]1O
active: [7] 14.8 µM | [2] 9.35 µM | [3] 2.35 µM | [8] 4.18 µM

CC(C)(C)[N+]([O-])=Cc1ccc(S(=O)(=O)O)cc1S(=O)(=O)O
not listed: [1] | [8]
inactive: all other assays above

CCN(CC)CCNC(=O)c1c(C)[nH]c(C=C2C(=O)Nc3ccc(F)cc32)c1C
active: [7] 10.8 µM | [2] 1.52 µM | [3] 12.1 µM | [4] 3.4 µM | [5] 4.81 µM | [8] 2.15 µM | [6] 4.81 µM

O=C(O)C=Cc1ccc(Cn2ccnc2)cc1
active: [4] 0.372 µM
inactive: [7] | [2] | [3] | [8]

COC1=C2C[C@@H](C)C[C@H](OC)[C@@H](O)[C@@H](C)C=C(C)[C@H](OC(N)=O)[C@@H](OC)C=CC=C(C)C(=O)NC(=CC1=O)C2=O
active: [7] 0.332 µM | [2] 0.132 µM | [3] 0.372 µM | [5] 0.118 µM

CC(C)(O)Cn1c(NC(=O)c2ccc(-c3cn[nH]c3)s2)nc2cc(CN3CCOCC3)ccc21
active: [7] 0.743 µM | [2] 0.833 µM | [3] 1.05 µM | [4] 0.469 µM | [5] 1.18 µM | [8] 0.469 µM | [6] 0.662 µM

CC(=O)NCC(=O)N1[C@H]2CC[C@H]1c1cc(Nc3ncc(C(F)(F)F)c(NC4CCC4)n3)ccc12
active: [7] 9.35 µM | [2] 0.662 µM | [3] 7.43 µM | [4] 0.235 µM | [5] 4.69 µM | [8] 1.66 µM | [6] 1.32 µM

CC(=O)C1=C(O)C=C2Oc3c(C(C)=O)c(O)c(C)c(O)c3C2(C)C1=O (stereo not drawn)
inactive: [7] | [2] | [3] | [5]

C=CC(=O)Nc1cc(NC(=O)c2ccc(C)c(NC(=O)c3ccno3)c2)cc(C(F)(F)F)c1
active: [7] 26.4 µM | [2] 9.35 µM | [3] 16.6 µM | [4] 5.26 µM | [5] 16.6 µM | [8] 5.9 µM | [6] 8.33 µM

O=C(C=CC#Cc1cccc(NS(=O)(=O)c2ccccc2)c1)NO
active: [7] 1.18 µM | [2] 1.18 µM | [3] 5.9 µM | [5] 0.372 µM | [8] 1.18 µM | [6] 1.87 µM

CC(C)N(CC[C@H](c1ccccc1)c1cc(CO)ccc1O)C(C)C
not listed: [1] | [8]
inactive: all other assays above

O=C(O)C(=O)Nc1cccc(C2=NN=N[N]2)c1
not listed: [1]
inactive: all other assays above

CS[C@H]1SC[C@@H]2C(=O)N(C)[C@H](C(C)C)C(=O)OC[C@H](NC(=O)c3cnc4ccccc4n3)C(=O)N[C@H](C)C(=O)N(C)[C@@H]1C(=O)N(C)[C@H](C(C)C)C(=O)OC[C@H](NC(=O)c1cnc3ccccc3n1)C(=O)N[C@H](C)C(=O)N2C
active: [7] 0.0042 µM | [2] 0.001 µM | [3] 0.0059 µM | [5] 0.0033 µM

CC[C@H]1OC(=O)[C@H](C)[C@@H](O[C@H]2C[C@@](C)(OC)[C@@H](O)[C@H](C)O2)[C@H](C)[C@@H](O[C@@H]2O[C@H](C)C[C@H](N(C)C)[C@@H]2O)[C@](C)(OC)C[C@@H](C)C(=O)[C@H](C)[C@@H](O)[C@]1(C)O
not listed: [1] | [8]
inactive: all other assays above

CC(=O)O[C@H]1C[C@@H]2CC[C@H]3[C@H]4C[C@H]([N+]5(C)CCCCC5)[C@@H](OC(C)=O)[C@@]4(C)CC[C@@H]3[C@@]2(C)C[C@H]1N1CCCCC1
inactive: [7] | [2] | [3] | [5] | [8]

COc1cc(C=CC(=O)CC(=O)C=Cc2ccc(O)c(OC)c2)ccc1O
active: [7] 10.8 µM | [2] 4.29 µM | [3] 21.5 µM | [4] 5.4 µM | [5] 8.55 µM | [8] 6.05 µM | [6] 3.4 µM

C[C@H](NC(=O)C(C#N)=Cc1cccc(Br)n1)c1ccccc1
active: [7] 3.72 µM | [2] 2.09 µM | [3] 1.66 µM | [4] 13.2 µM | [5] 5.9 µM | [8] 11.8 µM | [6] 11.8 µM

Nc1ncn([C@@H]2O[C@H](CO)[C@@H](O)[C@@H]2O)c(=O)n1
active: [7] 4.69 µM | [2] 3.32 µM | [3] 13.2 µM | [4] 1.48 µM | [5] 5.26 µM | [8] 2.35 µM | [6] 4.69 µM

COc1ccc2c(c1OC)C(=O)OC2[C@H]1c2c(cc3c(c2OC)OCO3)CCN1C (stereo partly drawn)
active: [7] 0.0526 µM | [2] 0.187 µM | [3] 2.09 µM | [4] 0.0743 µM | [5] 0.0526 µM | [6] 0.0264 µM

— PubChem BioAssay (NCATS)
